The text below walks through data of ChEMBL document CHEMBL5308504, “Tm Shift (DSF) assay results for EUbOPEN Chemogenomics Library” (2023).

What all share (settings): Compound concentration 20.0 uM, Protein concentration 2.0 uM, Result type QC Liability
Test [1] deals with Tyrosine-protein kinase ABL1 (Homo sapiens) (UniProt P00519).
Test [2] addresses Cyclin-dependent kinase 2 (Homo sapiens) (UniProt P24941).
In test [3] the target is Casein kinase I isoform delta (Homo sapiens) (UniProt P48730).
Casein kinase I isoform delta (Homo sapiens), sequence (P48730 whole entry, looked up, canonical isoform): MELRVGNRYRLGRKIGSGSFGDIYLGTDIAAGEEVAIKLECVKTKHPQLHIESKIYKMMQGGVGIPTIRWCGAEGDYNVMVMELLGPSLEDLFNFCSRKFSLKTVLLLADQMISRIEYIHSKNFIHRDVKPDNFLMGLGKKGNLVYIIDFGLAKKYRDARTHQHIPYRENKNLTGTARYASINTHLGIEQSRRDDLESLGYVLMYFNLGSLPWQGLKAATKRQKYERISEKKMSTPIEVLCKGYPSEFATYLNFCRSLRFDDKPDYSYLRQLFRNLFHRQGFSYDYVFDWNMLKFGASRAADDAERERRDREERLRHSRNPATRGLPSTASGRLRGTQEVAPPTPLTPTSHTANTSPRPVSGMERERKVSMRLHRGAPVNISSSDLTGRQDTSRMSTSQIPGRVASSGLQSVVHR
Test [4] deals with Glycogen synthase kinase-3 beta (Homo sapiens) (UniProt P49841).
Glycogen synthase kinase-3 beta (Homo sapiens), sequence (P49841 whole entry, looked up): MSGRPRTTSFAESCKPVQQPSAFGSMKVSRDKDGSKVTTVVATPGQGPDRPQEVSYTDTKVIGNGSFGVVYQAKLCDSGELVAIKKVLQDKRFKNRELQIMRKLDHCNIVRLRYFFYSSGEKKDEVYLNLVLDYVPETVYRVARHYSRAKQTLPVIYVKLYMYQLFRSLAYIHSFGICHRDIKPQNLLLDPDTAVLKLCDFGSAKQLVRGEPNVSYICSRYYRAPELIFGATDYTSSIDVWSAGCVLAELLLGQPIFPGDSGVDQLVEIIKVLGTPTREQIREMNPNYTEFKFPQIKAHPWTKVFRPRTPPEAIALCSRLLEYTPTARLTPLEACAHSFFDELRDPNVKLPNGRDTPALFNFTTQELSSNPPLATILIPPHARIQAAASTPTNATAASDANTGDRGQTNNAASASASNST
Test [5] deals with Mitogen-activated protein kinase 1 (Homo sapiens) (UniProt P28482).
Mitogen-activated protein kinase 1 (Homo sapiens), sequence (P28482 whole entry): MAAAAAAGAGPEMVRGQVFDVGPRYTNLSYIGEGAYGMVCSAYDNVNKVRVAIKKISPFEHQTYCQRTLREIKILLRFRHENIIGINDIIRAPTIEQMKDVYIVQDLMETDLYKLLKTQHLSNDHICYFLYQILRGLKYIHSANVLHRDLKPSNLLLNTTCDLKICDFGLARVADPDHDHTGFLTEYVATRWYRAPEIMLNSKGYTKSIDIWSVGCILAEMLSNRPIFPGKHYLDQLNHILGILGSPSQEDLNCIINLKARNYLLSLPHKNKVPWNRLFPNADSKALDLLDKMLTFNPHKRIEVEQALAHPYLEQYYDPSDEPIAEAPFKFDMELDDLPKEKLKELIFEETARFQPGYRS
For test [6], the target named is T1, Aurora kinase A (Homo sapiens) (UniProt O14965).
T1 sequence (whole entry): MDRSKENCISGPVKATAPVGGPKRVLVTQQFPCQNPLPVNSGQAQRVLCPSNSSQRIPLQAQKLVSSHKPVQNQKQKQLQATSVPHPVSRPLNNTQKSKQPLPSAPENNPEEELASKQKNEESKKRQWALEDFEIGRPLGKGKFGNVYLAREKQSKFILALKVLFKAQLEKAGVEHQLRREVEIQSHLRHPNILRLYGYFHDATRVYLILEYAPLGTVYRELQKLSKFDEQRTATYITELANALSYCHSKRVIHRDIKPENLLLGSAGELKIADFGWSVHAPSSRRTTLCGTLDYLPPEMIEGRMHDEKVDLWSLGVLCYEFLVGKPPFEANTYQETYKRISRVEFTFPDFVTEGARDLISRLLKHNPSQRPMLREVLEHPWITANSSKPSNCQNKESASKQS

Several values for one entry are separate records, joined by “and”; a condition that tells them apart may be missing. Equal values may be shown once.

Tyrosine-protein kinase ABL1 (Homo sapiens), sequence (P00519 whole entry): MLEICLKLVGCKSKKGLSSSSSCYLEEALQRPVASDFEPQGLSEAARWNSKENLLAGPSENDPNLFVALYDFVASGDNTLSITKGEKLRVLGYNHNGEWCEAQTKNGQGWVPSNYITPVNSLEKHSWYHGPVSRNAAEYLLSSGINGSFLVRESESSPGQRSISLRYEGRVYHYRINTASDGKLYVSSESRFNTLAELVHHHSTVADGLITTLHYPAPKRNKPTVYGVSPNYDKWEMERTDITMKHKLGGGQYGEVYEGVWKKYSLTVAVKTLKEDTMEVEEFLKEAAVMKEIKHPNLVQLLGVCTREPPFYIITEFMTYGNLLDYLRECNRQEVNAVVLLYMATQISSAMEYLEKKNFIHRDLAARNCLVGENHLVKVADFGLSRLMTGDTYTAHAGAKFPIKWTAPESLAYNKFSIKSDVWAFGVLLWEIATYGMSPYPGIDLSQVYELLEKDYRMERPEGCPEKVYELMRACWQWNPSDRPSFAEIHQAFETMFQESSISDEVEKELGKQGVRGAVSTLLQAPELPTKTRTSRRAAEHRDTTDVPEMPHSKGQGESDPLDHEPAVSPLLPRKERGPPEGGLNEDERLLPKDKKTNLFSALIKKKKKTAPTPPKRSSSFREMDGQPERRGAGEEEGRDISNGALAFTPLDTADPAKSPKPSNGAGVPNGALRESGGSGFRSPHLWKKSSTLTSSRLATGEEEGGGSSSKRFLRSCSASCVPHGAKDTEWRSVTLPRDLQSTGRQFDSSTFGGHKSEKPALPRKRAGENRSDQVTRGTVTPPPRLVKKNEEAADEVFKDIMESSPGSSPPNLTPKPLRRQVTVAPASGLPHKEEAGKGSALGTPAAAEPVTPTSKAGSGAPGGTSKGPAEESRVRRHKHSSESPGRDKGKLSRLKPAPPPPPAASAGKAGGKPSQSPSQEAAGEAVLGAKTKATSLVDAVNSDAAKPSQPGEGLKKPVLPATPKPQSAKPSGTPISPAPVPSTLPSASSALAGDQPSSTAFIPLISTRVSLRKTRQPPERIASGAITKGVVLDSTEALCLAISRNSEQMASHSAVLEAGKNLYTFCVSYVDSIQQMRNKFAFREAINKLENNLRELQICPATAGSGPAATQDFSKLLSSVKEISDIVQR

As to `O=C(NC[C@@H]1[C@H]2CN(C(=O)OCc3cc(C(F)(F)F)cc(C(F)(F)F)c3)C[C@@H]12)c1ccc2[nH]nnc2c1`, the ΔTm was -2.53 °C in test [1]; -9.8 °C in test [2]; 0.69 °C in test [3]; -10.5 °C in test [4]; -10.3 °C in test [5]; 0.61 °C in test [6].

As for `CC(C)(C)C(=O)NCc1ccc(Cl)c(C(=O)Nc2ncc[nH]2)c1`, the shift in melting temperature (ΔTm) in test [1] was 0.08 °C; in test [2], 0.44 °C; in test [3], -0.14 °C; in test [4], 0.45 °C; in test [5] it was -0.01 °C; in test [6] it was -0.18 °C.

`N[C@@H]1CCCN(c2c(/C=C3\SC(=O)NC3=O)cccc2-c2ccccc2)C1`: the ΔTm in test [1] was -0.18 °C; in test [2] it was 2.37 °C; in test [3], 0.88 °C; in test [4] it was 3.72 °C; in test [5], 0.64 °C; in test [6] it was -0.48 °C.

On to `CN(C)CCC[C@@]1(c2ccc(F)cc2)OCc2cc(C#N)ccc21`, for which the thermal shift (ΔTm) was 0.61 °C in test [1]; 0.64 °C in test [2]; -0.32 °C in test [3]; -0.03 °C in test [4]; 0.7 °C in test [5]; -0.23 °C in test [6].

As to `CC(=O)Nc1nc(C)c(S(=O)(=O)Nc2ccc(C(O)(C(F)(F)F)C(F)(F)F)cc2)s1`, the ΔTm was found to be 0.65 °C in test [1]; 0.74 °C in test [2]; 0.36 °C in test [3]; 0.5 °C in test [4]; 0.18 °C in test [5]; 1.27 °C in test [6].

`Cc1[nH]nc(C(F)(F)F)c1Cc1sc2c(c1C(=O)N1C[C@](C)(O)CO1)c(=O)n(C)c(=O)n2C(C)C`: the ΔTm is 0.24 °C in test [1]; 0.67 °C in test [2]; -0.27 °C in test [3]; 0.32 °C in test [4]; 0.23 °C in test [5]; -0.32 °C in test [6].

`O=c1[nH]c(CS[C@H]2CC[C@H](O)CC2)nc2cc(OCC3CC3)cc(F)c12`: the thermal shift (ΔTm) in test [1] was 0.13 °C; in test [2] it was 0.95 °C; in test [3] it was 0.35 °C; in test [4] it was 0.78 °C; in test [5], 0.46 °C; in test [6] it was -0.03 °C.

Turning to `CN(C)[C@H]1CC[C@H](Nc2ncc3ncnc(Nc4ccc(F)c(Cl)c4)c3n2)CC1`, the ΔTm in test [1] turned out to be 3.21 °C; in test [2], 1.27 °C; in test [3], 1.07 °C; in test [4] it was 1.75 °C; in test [5] it was 0.51 °C; in test [6] it was 0.2 °C.

`C=CC[C@@H]1/C=C(\C)C[C@H](C)C[C@H](OC)[C@H]2O[C@@](O)(C(=O)C(=O)N3CCCC[C@H]3C(=O)O[C@H](/C(C)=C/[C@@H]3CC[C@@H](O)[C@H](OC)C3)[C@H](C)[C@@H](O)CC1=O)[C@H](C)C[C@@H]2OC`: the ΔTm in test [1] is -0.14 °C; in test [2], -0.14 °C; in test [3], -0.31 °C; in test [4] it was 0.01 °C; in test [5], -1.81 °C; in test [6], -0.2 °C.

In the case of `CC(=O)c1ccc2c(c1)/C(=C(/Nc1cccc(C#N)c1)c1ccc3c(c1)OCCO3)C(=O)N2`, the ΔTm in test [1] came out at 6.24 °C; in test [2], 5.79 °C; in test [3], 1.02 °C; in test [4], 12 °C; in test [5], 0.75 °C; in test [6] it was 4.32 °C.

Take `COC(=O)Nc1nc2c(s1)-c1c(c(-c3cccnc3)nn1-c1ccc(C3(N(C)C)CC3)cc1)CC2`: the ΔTm in test [1] is 0.57 °C; in test [2] it was 0.64 °C; in test [3], -0.25 °C; in test [4] it was -0.71 °C; in test [5] it was 0.36 °C; in test [6], -0.79 °C.

For the compound `Nc1nc(-c2nn(Cc3ccccc3F)c3ncccc23)ncc1C1CC1`, the ΔTm in test [1] is 0.84 °C; in test [2], 0.56 °C; in test [3], 0.44 °C; in test [4], -0.21 °C; in test [5] it was 0.15 °C; in test [6] it was 0.14 °C.

With `CN(C)C(=O)c1cc2cnc(Nc3ccc(N4CCN(CCCCNC(=O)COc5cccc6c5C(=O)N(C5CCC(=O)NC5=O)C6=O)CC4)cn3)nc2n1C1CCCC1` (stereo unspecified), the ΔTm is 0.61 °C in test [1]; 0.81 °C in test [2]; -0.24 °C in test [3]; -0.75 °C in test [4]; 0.11 °C in test [5]; 4.38 °C in test [6].

`O=C(NCc1ccc(F)cc1)C1CCN(S(=O)(=O)c2cc(Cl)cc(Cl)c2)CC1`: the ΔTm in test [1] was 0.04 °C; in test [2], -0.1 °C; in test [3], 0.71 °C; in test [4], -0.45 °C; in test [5], 0 °C; in test [6] it was 0.52 °C.

As to `CN[C@@H](C)C(=O)N[C@H](C(=O)N1CCC[C@H]1C(=O)Nc1sc(-c2ncco2)nc1-c1ccccc1)C1CCCCC1`, the ΔTm in test [1] was 0.05 °C; in test [2], -0.21 °C; in test [3] it was -0.13 °C; in test [4], -0.9 °C; in test [5], 0.08 °C; in test [6], -0.03 °C.

As to `CCCCC[C@H](O)/C=C/[C@H]1[C@H](O)CC(=O)[C@@H]1CCCCCCC(=O)O`, the ΔTm in test [1] was 0.19 °C; in test [2], 0.43 °C; in test [3], 0.1 °C; in test [4] it was -0.48 °C; in test [5], 0.29 °C; in test [6] it was -0.09 °C.

For the compound `CN(C)[C@H]1C[C@H](n2cnc(-c3ccc(F)cn3)c2-c2ccnc3[nH]ccc23)C1`, the ΔTm is 0.17 °C in test [1]; 0.4 °C in test [2]; 4.93 °C in test [3]; -0.83 °C in test [4]; 0.21 °C in test [5]; -0.76 °C in test [6].

For `CC(C)NC(=O)[C@H]1CCC[C@H]1Nc1nc(Nc2ccc(C(=O)N(C)C3CCN(C)CC3)cc2)ncc1Cl`, the ΔTm is 10.3 °C and 6.45 °C in test [1]; 1.23 °C and 1.13 °C in test [2]; 0.47 °C and 0.12 °C in test [3]; 0.76 °C and -0.38 °C in test [4]; 0.47 °C and 0.79 °C in test [5]; 15.7 °C and 14.3 °C in test [6].

Turning to `Oc1c(CN2CCCC2)cc(COCc2ccccc2)c2cccnc12`, the ΔTm in test [1] was 0.07 °C; in test [2], 0.07 °C; in test [3] it was 1.22 °C; in test [4], -0.76 °C; in test [5], 0.33 °C; in test [6] it was -1.78 °C.

As to `CN(C)C(=O)Cn1cc(-c2ccc(-c3cncc4ccccc34)cc2)cn1`, the ΔTm was 3.4 °C in test [1]; 0.46 °C in test [2]; 1.89 °C in test [3]; 0.72 °C in test [4]; -0.64 °C in test [5]; 2.96 °C in test [6].

Consider `CCC(F)(F)c1cc(N2CCC(S(C)(=O)=O)CC2)nc2sc(C(N)=O)c(N)c12`, for which the ΔTm in test [1] is 0.45 °C and 1.08 °C and 2.55 °C; in test [2] it was 0.38 °C and 0.74 °C and 0.49 °C; in test [3] it was 1.03 °C and 1.35 °C and 2.12 °C; in test [4], 0.35 °C and -0.21 °C and 1.09 °C; in test [5], 0.45 °C and 0.46 °C and 0.62 °C; in test [6], 0.98 °C and 0.42 °C and 1.33 °C.

With `CCC(=O)N[C@@H]1CC[C@H](C(=O)N(C)c2ccc(-c3nc4ccccc4o3)cc2)C1`, the ΔTm in test [1] was 0.73 °C; in test [2] it was 0.64 °C; in test [3], 0.6 °C; in test [4], -0.1 °C; in test [5] it was 0.12 °C; in test [6] it was 0.03 °C.

Regarding `CN1CCN(c2ccnc(NCCc3ccccc3)n2)CC1`, the ΔTm was 0.08 °C in test [1]; 0.11 °C in test [2]; 0.22 °C in test [3]; -0.49 °C in test [4]; 0.69 °C in test [5]; -0.92 °C in test [6].

On to `CCOC(=O)c1ccc(CN(Cc2ccc(-c3cccc(S(C)(=O)=O)c3)cc2)S(=O)(=O)c2c(C)cc(C)cc2C)o1`, for which the thermal shift (ΔTm) was -2.07 °C in test [1]; -2 °C in test [2]; -1.52 °C in test [3]; -0.28 °C in test [4]; -3 °C in test [5]; -3.1 °C in test [6].

With `CC[C@H](CC(=O)O)n1c(=O)c2ncccc2n(Cc2cn(C)c3cc(C)cc(C)c23)c1=O`, the ΔTm in test [1] was -0.39 °C and 0.26 °C; in test [2], 0.68 °C and 0.96 °C; in test [3] it was 0.28 °C and -0.08 °C; in test [4], -0.11 °C and -0.78 °C; in test [5], 0.08 °C and 0.23 °C; in test [6], -0.13 °C and 0.01 °C.

As to `COc1cc(C(=O)NC2CCN(C)CC2)ccc1Nc1ncc2c(n1)N(C1CCCC1)CC(F)(F)C(=O)N2C`, the ΔTm in test [1] was 0.35 °C; in test [2] it was 0.09 °C; in test [3] it was 1.15 °C; in test [4] it was -0.4 °C; in test [5], 0.38 °C; in test [6], 0.78 °C.

A word on the ΔTm: it is the shift of the melting midpoint relative to a reference.
